# According to PubChem BioAssay AID504339 (National Center for Advancing Translational Sciences (NCATS), 2011):
# Out of some 390,000 compounds screened, about 17,000 (4.4%) were called active. About 8% were inconclusive and are not listed. What follows is part of a selection rich in actives, with near analogues and random picks from the rest. Entries that show only a call come without a potency. Values without a mark were called inactive. Calls come from the whole dose curve; as a rule, active = well fitted inhibition curve with a large enough effect; inconclusive = small, poorly fitted or top-dose-only effect; inactive = no such curve, though single readings can be large or run the other way.
# Target: Lysine-specific demethylase 4A (Homo sapiens) (UniProt O75164)
# Assay: qHTS Assay for Inhibitors of JMJD2A-Tudor Domain; note: nearly all actives have a fitted effect of over 50% in size
# Conditions: AlphaScreen JMJD2A-Tudor / H3K4me3 peptide binding; series mostly up to 114 µM
# Excerpt: JMJD2A is a jumonji-domain-containing lysine demethylase that uses Fe(II) together with 2-OG to effect oxidative demethylation of histones. Methylation is one of many […] modification that affect epigenetic transcription. […] It is proposed that the functions of JmjD2A binding to the histones, is to maintain marks after they are installed and to spread the modifications by […], establishing a self-propagating cycle for rapid methylation over a large area of chromatin. […] Thus, small molecule targeting of the JMJD2A-tudor domain interaction with its target methylhistone mark is expected to enable sophisticated experiments probing the fine regulatory pathways leading to selective demethylation of a given methyllysine locus based on the methylation state of adjacent histone marks. A quantitative high throughput AlphaScreen has been developed to identify small molecule inhibitors based on a protocol published by NCGC and SGC [4].
# Although AlphaScreen has significant advantages with its utility in a variety of epigenetic target assays, the primary screening data provided in this deposition should be used with caution due to the prevalence of screening artifacts. The top compound concentration tested was high (>100uM) in this assay, which increases number of actives and potential artifacts. An AlphaScreen counterscreen is highly recommended to be run against any putative actives to eliminate non-specific artifacts. Alternatively, one can use other AlphaScreen assays in PubChem to filter out promiscuous hits.
# [1] Lee, J. et al. Distinct binding modes specify the recognition of methylated histone H3K4 and H4K20 by JMJD2A-tudor. Nat Struct Mol Biol. 15(1); 109-11. 2008. PMID: 18084306
# [2] Yasgar, et al. Compound Management for Quantitative High-Throughput Screening. JALA. 2008 Apr;13(2):79-89. PMID: 18496600
# [3] Inglese, et al. Quantitative high-throughput screening: a titration-based approach that efficiently identifies biological activities in large chemical libraries. Proc Natl Acad Sci. 1;103(31):11473-8. 2006. PMID: 16864780
# [4] Quinn et al. A homogeneous method for investigation of methyl-dependent protein-protein interactions in epigenetics. Nucleic Acids Res., 38(2):e11. 2010. PMID: […]
# [5] Baell,Holloway. New substructure filters for removal of pan assay interference compounds (PAINS) from screening libraries and for their exclusion in bioassays. J Med Chem. 53(7):2719-40. 2010. PMID: 20131845
# NIH Molecular Libraries Probe Production Network [MLPCN]
# NIH Chemical Genomics Center [NCGC]
# Structural Genomics Consortium (SGC)
# To each well of a 1,536w plate, 2ul of JMJD2A-Tudor (final 100nM) and 1ul biotinylated histone peptide methylated at Lys4 [b-H3(1-18)K4me3] (final 50nM) were added in 1x PBS buffer, pH 7.4, containing 0.01% Tween-20, using a nanoliter dispenser. Formation of a protein-peptide complex proceeded at room temperature for 30 min. A Kalypsys pin-tool transferred 23nl of library compound solution in DMSO to each well. Following a 30 min incubation of the protein-peptide complex with compounds at room temperature, a mixture of 40 µg/mL each streptavidin-coated donor and nickel chelate acceptor AlphaScreen beads (final 10 µg/mL) was added in a 1ul dispense for a final volume of 4ul, followed by a brief centrifugation (1000 rpm, 1 min). Plates were incubated protected from the light for 20 min at room temperature. Microplates were then read on an EnVision multilabel plate reader using the 1,536 plate HTS AlphaScreen aperture (excitation time 80 ms, measurement time 240 ms).
# Potency is the fitted concentration of half-maximal effect.
# Chain of Lysine-specific demethylase 4A (Homo sapiens) (O75164 whole entry, looked up, the tested form may be a part): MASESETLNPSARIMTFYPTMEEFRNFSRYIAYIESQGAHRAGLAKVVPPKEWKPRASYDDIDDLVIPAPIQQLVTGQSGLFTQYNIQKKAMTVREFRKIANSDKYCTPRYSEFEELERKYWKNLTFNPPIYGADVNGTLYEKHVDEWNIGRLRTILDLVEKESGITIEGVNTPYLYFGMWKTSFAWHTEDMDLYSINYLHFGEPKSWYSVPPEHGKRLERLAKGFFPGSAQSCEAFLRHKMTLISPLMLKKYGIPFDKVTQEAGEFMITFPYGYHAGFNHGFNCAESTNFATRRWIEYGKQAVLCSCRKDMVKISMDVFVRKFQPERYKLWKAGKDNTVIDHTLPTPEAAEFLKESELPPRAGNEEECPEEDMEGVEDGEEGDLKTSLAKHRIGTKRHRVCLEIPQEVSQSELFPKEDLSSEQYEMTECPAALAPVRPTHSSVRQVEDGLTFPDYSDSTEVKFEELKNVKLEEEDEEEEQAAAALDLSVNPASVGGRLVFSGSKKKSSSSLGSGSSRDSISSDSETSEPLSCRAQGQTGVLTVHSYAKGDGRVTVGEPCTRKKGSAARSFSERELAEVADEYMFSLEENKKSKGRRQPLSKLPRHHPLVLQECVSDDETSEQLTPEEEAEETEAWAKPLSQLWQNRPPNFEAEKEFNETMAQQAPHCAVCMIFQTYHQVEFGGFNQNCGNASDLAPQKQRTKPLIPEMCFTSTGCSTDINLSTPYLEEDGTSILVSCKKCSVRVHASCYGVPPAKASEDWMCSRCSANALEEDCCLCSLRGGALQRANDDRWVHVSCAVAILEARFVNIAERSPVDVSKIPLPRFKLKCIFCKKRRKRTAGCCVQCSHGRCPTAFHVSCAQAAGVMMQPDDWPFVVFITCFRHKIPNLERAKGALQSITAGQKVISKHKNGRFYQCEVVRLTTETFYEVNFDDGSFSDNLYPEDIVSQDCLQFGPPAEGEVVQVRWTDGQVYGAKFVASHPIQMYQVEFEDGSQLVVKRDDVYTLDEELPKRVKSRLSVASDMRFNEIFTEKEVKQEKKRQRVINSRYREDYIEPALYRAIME
SMILES,Potency,"activity change, negative = inhibition"
CCn1c(=O)cc(OCC(=O)Nc2cc(Cl)c(OC)cc2OC)c2ccccc21,inactive,–
CC1CCCN(S(=O)(=O)c2ccc3[nH]c(=O)cc(C(=O)NCCc4ccc(Cl)cc4)c3c2)C1 (centres undefined),inactive,–
Cn1c(SCc2c(F)cccc2Cl)nnc1-c1cnccn1,79.4 µM (active),–
OC(COc1ccccc1)CN1CCN(c2cccc(Cl)c2)CC1 (centres undefined),inactive,–
S=c1[nH]nc(-c2ccco2)n1/N=C/c1ccc(Br)s1,28.2 µM (active),–
Cc1cc(C)nc(NS(=O)(=O)c2ccc(NC(=O)c3cc(=O)c4ccc(C)c(C)c4o3)cc2)n1,inactive,–
COc1ccc(C(CCN2CCOCC2)c2c(OC)cc(OC)c3c2OC(=O)CC3c2ccc(OC)cc2)cc1 (centres undefined),35.5 µM (active),–
O=C(CSc1nnc(COc2ccc(Cl)cc2)n1Cc1ccco1)N1CCNC1=O,inactive,–
Cc1ccc(NC(=O)c2nc(S(=O)(=O)Cc3cccc(C)c3)ncc2Cl)cc1,inactive,–
Cc1cccc(CSc2nc3ccncc3n2CC(=O)N(C)C2CCCCC2)c1,inactive,–
COc1ccc(CNC(=O)C2=Cc3cccc(OC)c3OC2)cc1OC,inactive,–
COc1ccc2c(C)c(CCC(=O)NCc3ccc(OC)c(OC)c3)c(=O)oc2c1,inactive,–
CC/C=C/C(=O)N1CC2(CC(c3cccc(NC(=O)CC)c3)=NO2)C[C@H]1C(N)=O (some centres undefined),inactive,–
O=C1c2ccccc2C(=O)c2c1cccc2N1CCN(Cc2ccccc2)CC1,14.1 µM (active),–
OC[C@@H]1O[C@H](n2cnc3c(SCc4ccccc4)ncnc32)[C@H](O)[C@H]1O,inactive,–
CCOc1c(CNCc2ccc(C(=O)O)cc2)cccc1OC,inactive,–
Cc1nc2ccc(S(=O)(=O)N(CC(=O)Nc3ccc(F)cc3)Cc3ccccc3)cc2s1,inactive,–
CCNC(=S)N1CCN(c2ncccn2)CC1,inactive,–
O=C(c1ccc(S(=O)(=O)NCc2ccco2)cc1)N1CCN(c2ccccc2)CC1,inactive,–
Cc1ccc(Nc2cc(C)nc3c(C)ccc([N+](=O)[O-])c23)cc1,35.5 µM (active),–
CCOC(=O)C1CCN(C(=O)/C=C/c2cc(OC)c(OC)c(OC)c2)CC1,–,3.19% [at 57.1 µM]
CCn1c(C)nc2c1C(=O)c1ccccc1C2=O,inactive,–
Oc1ccc(-n2nnnc2SCc2c(F)cccc2Cl)cc1,inactive,–
COc1ccc(N2CCN(c3ccc([N+](=O)[O-])cc3Cl)CC2)cc1,inactive,–
